# Assay results reported in PubChem BioAssay.
# A number with no mark means an inactive call. No rule for the calls is given here.
# Molecular target: Pantothenate synthetase (Mycobacterium tuberculosis (strain ATCC 25618 / H37Rv)) (UniProt P9WIL5)
# Experiment: Recombinant Mtb pantothenate synthetase (PanC) inhibitors, coupled enzyme, confirmatory (AID 375);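 also: 0% = full reaction with vehicle and 100% = no enzyme background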
# Details: coupled enzyme assay; at 10 µM, hits give high values
# Pantothenate synthetase (Mycobacterium tuberculosis (strain ATCC 25618 / H37Rv)), sequence (P9WIL5 whole entry, looked up): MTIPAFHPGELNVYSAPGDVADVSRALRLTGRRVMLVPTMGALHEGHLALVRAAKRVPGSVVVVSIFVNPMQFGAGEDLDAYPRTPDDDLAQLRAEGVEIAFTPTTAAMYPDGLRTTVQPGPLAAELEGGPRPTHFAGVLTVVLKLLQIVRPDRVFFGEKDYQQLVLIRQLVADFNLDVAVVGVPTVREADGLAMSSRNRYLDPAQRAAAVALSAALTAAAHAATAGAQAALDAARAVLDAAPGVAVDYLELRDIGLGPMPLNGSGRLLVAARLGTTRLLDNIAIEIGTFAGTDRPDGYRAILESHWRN
row,SMILES,inhibition [%]
1,CCCCN(C(=O)c1ccc(Cl)cc1)C1CC2CCC(C1)N2C (stereo not given),0
2,O=C(O)C1CCCN1c1ncnc2c1oc1ccccc12 (stereo not given),0
3,CCC(=O)N1CCc2cc(OC)c(OC)cc2C1COc1ccc(C(=O)OC)cc1 (stereo not given),9
4,CNC(=O)CSc1nnc(-c2cc3c(C)nn(-c4ccccc4)c3s2)n1C,2
5,O=C(CSc1nnc(COc2ccc(Cl)cc2)o1)N1CCN(c2ccccc2)CC1,0
6,COCCn1c(C)cc(C(=O)CSc2nc3ccccc3c(=O)[nH]2)c1C,0
7,CCCCOc1ccc(-c2nnn(CC(=O)NCc3ccco3)n2)cc1,0
8,COc1ccc(-c2nc(C#N)c(N3CCN(c4ccccc4)CC3)o2)cc1,0
9,COC(=O)CCn1nnc(-c2ccc(C)cc2)n1,1
10,CCn1cc(C(=O)O)c(=O)c2cc(F)c(N3CCNCC3)nc21,6
11,O=C(c1cnn2c(C(F)F)cc(C3CC3)nc12)N1CCOCC1,1
12,Cc1sc2nc(SCC(=O)NCCO)n(C)c(=O)c2c1C,0
13,COCCNC(=O)c1ccc(CS(=O)(=O)c2c(Cl)cccc2Cl)o1,0
14,N#CC1=C(N)OC2=C(CCC/C2=C/c2ccoc2)C1c1ccoc1 (stereo not given),2
15,COc1ccccc1NC(=O)NCCCN1CCN(c2cccc(Cl)c2)CC1,2
16,Cc1ccc(OCC(=O)NCCN2CCCC2)cc1,0
17,O=C(c1cccs1)N(Cc1ccco1)Cc1cc2ccccc2[nH]c1=O,0
18,Clc1ccc2c(c1)C(N1CCNCC1)=Nc1ccccc1O2,8
19,CC(=O)Nc1cccc(NC(=O)CSc2nn3c(=O)c(C)nnc3s2)c1,2
20,Nc1nnc(-c2cccc(Cl)c2Cl)c(N)n1,2

row,SMILES,inhibition [%]
1,CN1C(=O)CC(C(=O)Nc2ccc(F)cc2)SC1=Nc1ccc2c(c1)OCO2 (stereo not given),0
2,Cn1c(=O)[nH]c(=O)c2c1nc(N1CCCCC1)n2CCSc1ncccn1,0
3,COCCN(CC(=O)NC1CCCCC1)C(=O)CSc1nc2ccccc2o1,0
4,CC(=O)N1CCN(S(=O)(=O)c2ccc(S(=O)(=O)NCC(C)C)cc2)CC1,5
5,CCOC(=O)CNC(=O)CSc1ncnc2c1cnn2-c1ccccc1,0
6,Cn1c(SCC(=O)N2CCOCC2)nnc1-c1cccc(NC(=O)c2ccccc2F)c1,0
7,CCS(=O)(=O)N1CCC(C(=O)NCc2cccs2)CC1,2
8,CCOc1ccc(N(CC)C(=O)COc2cc(=O)n(C)c3ccccc23)cc1,0
9,O=C(Nc1ccccc1N1CCCCC1)c1ncoc1-c1ccc(F)cc1,1
10,Cc1nc(N2CCN(c3ncccn3)CC2)c2oc3ccccc3c2n1,2
11,COc1ccc2c(c1)C(=NO)c1cc(OC)ccc1-2,0
12,CC1(C)CC(=O)c2cc(OCC(=O)NCCCN3CCN(c4ccccc4F)CC3)ccc2O1,0
13,O=C(CCNS(=O)(=O)c1ccc(Cl)cc1)NCc1ccccn1,0
14,O=C(CSc1nc(-c2ccco2)cc(C(F)(F)F)n1)N1CCCc2ccccc21,5
15,COc1ccc(CCn2c(-c3ccco3)nc3ccccc3c2=O)cc1OC,0
16,CC1=C(C)[N+](=O)C2CCCCC2N1[O-] (stereo not given),3
17,CCOC(=O)CSc1nnc(NC(=O)c2cccc(S(=O)(=O)N3CCCCC3)c2)s1,5
18,Cc1ccc(N2CCN(CCc3nc4cc(NS(C)(=O)=O)ccc4n3C)CC2)cc1,0
19,Cc1ccc(S(=O)(=O)N2CCCC(c3nnc4n3-c3ccccc3SC4)C2)cc1 (stereo not given),9
20,Cc1cc(=O)[nH]c2c1cnn2Cc1ccccc1,1
